High-throughput results (PubChem)
HT1080-NT tox: qHTS for induction of synthetic lethality in tumor cells producing 2HG: qHTS for the HT-1080-NT fibrosarcoma cell line | HT-1080-NT fibrosarcoma viability, CellTiter-Glo ATP luminescence, 48 h | Potency, µM (highest dose often 46.1 µM), inactives show at the top dose activity, negative = less viability, usual class: cytotoxic | actives 1.6% (n = 360,000);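 note: NT is the 2HG producing partner of a matched IDH1 knockdown line; potency is the fitted concentration of half-maximal effect; 0% = DMSO-treated cells and -100% = media-only wells without cells; nearly all actives have a fitted effect of over 55% in size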
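750 cells/well, RPMI + 5% FBS; 2 h settle, compound pin-transfer, 48 h at 37 degrees C. CellTiter-Glo 10 min RT, luminescence. Normalized to DMSO and media-only wells.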
ELG1 DNA repair: qHTS screen for small molecules that inhibit ELG1-dependent DNA repair in human embryonic kidney (HEK293T) cells expressing luciferase-tagged ELG1 | Potency, µM (titrated, usually from 46.1 µM), inactives show at the highest dose activity change, negative = inhibition, hits mostly inhibitors | actives 2.3% (n = 330,000) | HEK293T ELG1-luciferase reporter, luminescence, 16 h; DNA damage induced by 5-fluorouridine; note: potency is the fitted concentration of half-maximal effect; nearly all actives have a fitted effect of over 55% in size
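Quantitative HTS, concentration-response format. 2,000 cells/well co-treated with 5-fluorouridine and compound, 16 hr in 5% CO2 at 37 °C; ONE-Glo luminescence read after 30 min.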
HT1080 IDH1KD tx: qHTS for induction of synthetic lethality in tumor cells producing 2HG: qHTS for the HT-1080-IDH1KD cell line; Potency, µM (top dose mostly 46.1 µM), for the others: at the top dose activity, negative = toxicity, actives largely listed as cytotoxic; HT-1080 IDH1 knockdown viability, ATP luminescence, 48 h; actives 2% (n = 360,000); AID 686971, 2013;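 note: potency is the fitted concentration of half-maximal effect; 0% = DMSO wells and -100% = cell-free medium wells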
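Using the IDH1-knockdown HT-1080 line run in the same batch and compound series as the NT line, viability after 48 h at 37 °C was determined by CellTiter-Glo luminescence and expressed as % activity.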
IL1B secr inh: qHTS for Inhibitors of Inflammasome Signaling: IL-1-beta AlphaLISA Primary Screen; actives 4.7% (n = 360,000); THP-1 LPS/ATP IL-1B secretion, AlphaLISA, 16 h; hits give low values; activity change, % at 57.5 µM; in the data active = activity change below about -50%; inconclusive = mostly about -30% to -49%
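Secreted IL-1B measured by AlphaLISA bead assay after 16 h compound exposure of THP-1 cells; compounds (final up to 57.5 uM) added 1 h before LPS (250 ng/mL) and ATP (1.25 mM) stimulation; lower signal means less secretion.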
TDP1 cell noCPT: qHTS for Inhibitors of human tyrosyl-DNA phosphodiesterase 1 (TDP1): qHTS in cells in absence of CPT; DT40 Tdp1-/- hTDP1 cells, no CPT, ATP luminescence, 48 h; Potency, µM (series often up to 46.2 µM), without a hit: top-dose activity change, negative = growth inhibition, most hits filed as inhibitors; actives 15% (n = 420,000); note: potency is the fitted concentration of half-maximal effect; nearly all actives have a fitted effect of over 55% in size
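Growth of hTDP1-complemented DT40 Tdp1-knockout cells is measured by ATP luminescence after at least 48 hr compound exposure at 37 °C, with DMSO substituting for the 20 nM CPT used in the parallel screen.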
TDP1 cell CPT: qHTS for Inhibitors of human tyrosyl-DNA phosphodiesterase 1 (TDP1): qHTS in cells in presence of CPT; chicken DT40 Tdp1-/-;hTDP1 cells + 20 nM CPT, ATP luminescence, 48 h; Potency, µM (series often up to 46.2 µM), for the others: at the top dose activity change, negative = growth inhibition, hits mostly inhibitors; actives 12% (n = 420,000); note: potency is the fitted concentration of half-maximal effect; nearly all actives have a fitted effect of over 55% in size
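Chicken DT40 Tdp1-/- cells complemented with human TDP1, 400 cells/well, exposed to compounds plus 20 nM camptothecin for at least 48 h at 37 C; viability read as ATP content by CellTiter-Glo luminescence.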
An asterisk follows results filed as active; ? = inconclusive; . = no result shown. An excerpt weighted towards active compounds, which were near 19% of everything screened. Unless noted, calls come from the whole dose curve; as a rule, active = well fitted curve in the direction sought with a large enough effect; inconclusive = small, poorly fitted or top-dose-only effect, or another doubt; inactive = no such curve, though single readings can be large; an effect the other way counts as inactive or inconclusive. Unless noted, % is set by controls: 0 for no effect and ±100 for the full control effect.

SMILES	HT1080-NT tox	ELG1 DNA repair	HT1080 IDH1KD tx	IL1B secr inh	TDP1 cell noCPT	TDP1 cell CPT
CC(C)CN1CCC(=O)N([C@H](CSc2ccccc2)Cc2ccccc2)CC1	-1.0%	-11.6%	-9.4%	-16.9	16.4µM*	18.4µM*
CCCC1(CCC)NC(=O)N(CC(=O)N2CCc3ccccc32)C1=O	-0.3%	4.7%	-4.0%	-3.1	1.3%	-0.8%
Cc1cc(C)c2c(=O)[nH][nH]c2n1	8.0%	.	7.7%	11.0	-26.6%	?
CCCC(=O)NC(c1ccccc1OC)c1ccc2cccnc2c1O (configuration not stated)	?	4.11µM*	?	140.0	4.11µM*	4.11µM*
O=C(CNC(=O)c1ccco1)OCC(=O)c1cccc2ccccc12	6.2%	.	10.9%	2.3	?	16.4µM*
COc1cc(CNC(=O)c2sc3ncccc3c2-n2cccc2)cc(OC)c1OC	.	.	.	.	10.3µM*	18.4µM*
CCN(CC)CCCNC(=O)c1cc(-c2ccc(O)cc2)on1	7.9%	11.7%	9.6%	0.0	-12.5%	-3.5%
CCCCCC(=O)Nc1ccc(NC(=O)c2cc3ccccc3o2)c(OC)c1	.	.	.	.	4.61µM*	6.51µM*
Cc1cccc(C)c1NC(=O)C(=O)NCC(c1cccnc1)N1CCc2ccccc21 (configuration not stated)	.	.	.	.	13µM*	14.6µM*
Cc1nn(Cc2ccccc2)c(C)c1NC(=O)CSc1nc(C2CC2)nc2c1cnn2-c1ccccc1	1.1%	4.6%	7.4%	3.9	16.4µM*	16.4µM*
CCc1ccccc1NC(=O)N1CCCn2nc(C)cc21	.	.	.	.	-22.4%	6.4%
COc1ccc(/C=C/C(=O)OCC(=O)NC2CCCC2)c(OC)c1	7.2%	12.8%	3.1%	0.1	?	-27.7%
O=C(NC1CCCCC1)C(C1CC1)n1c(=O)c(-c2cc3ccccc3[nH]2)nc2ccccc21 (configuration not stated)	?	.	-46.9%	-1.7	?	?
CCOC(=O)c1cnc2c(Cl)cc(Cl)cc2c1NCCOCCO	1.1%	18.4µM*	2.3%	-21.5	?	?
O=C(COc1ccc(Cl)cc1)NCC(c1ccco1)S(=O)(=O)c1ccccc1 (configuration not stated)	.	.	.	.	20.6µM*	?
CC(C)NC(=O)c1ccccc1NS(=O)(=O)c1ccc(Br)s1	?	?	-29.3%	20.7	20.6µM*	?
COc1cc(NC(=O)c2cccs2)c(OC)cc1NC(=O)Cc1ccccc1	-19.4%	-2.9%	-17.4%	-53.9*	23.1µM*	?
Cc1c(Br)c([N+](=O)[O-])nn1CC(=O)Nc1ccc(C(C)C)cc1	-28.2%	?	23.1µM*	6.6	?	?
O=C(CC(c1ccccc1)c1ccccc1O)NCc1ccccc1Cl (configuration not stated)	-25.1%	-17.1%	-25.1%	?	16.4µM*	23.1µM*
O=C(NCc1ccc(F)cc1)c1cccc2c1C(=O)c1ccc(N3CCOCC3)cc1S2(=O)=O	-0.7%	?	3.8%	-13.8	?	23.1µM*
O=C(c1ccccc1)N(Cc1ccc2c(c1)OCO2)Cc1nc2ccccc2c(=O)[nH]1	-14.6%	?	-7.0%	1.4	?	-17.9%
O=C(CSc1nnc(NC(=O)C2CC2)s1)NCc1ccccc1Cl	-0.4%	0.8%	7.0%	30.0	-11.1%	-16.8%
N#Cc1cc([N+](=O)[O-])ccc1NC(=O)COC(=O)CN1C(=O)C2CCCCC2C1=O (configuration not stated)	-2.7%	?	-0.4%	8.6	-20.9%	?
Cc1cccc(NS(=O)(=O)c2ccc3c(c2)n(C)c(=O)n3C)c1C	.	.	.	.	?	23.1µM*
CN1CCN(NC(=O)/C=C/c2cccc([N+](=O)[O-])c2)CC1	-8.8%	0.8%	0.6%	7.4	-0.5%	15.8%
SMILES	HT1080-NT tox	ELG1 DNA repair	HT1080 IDH1KD tx	IL1B secr inh	TDP1 cell noCPT	TDP1 cell CPT
Cc1ccc2nc(/C(C#N)=C/c3ccccc3C(=O)O)[nH]c2c1	3.7%	-2.9%	0.9%	28.9	3.0%	24.2%
O=[N+]([O-])c1cncc([N+](=O)[O-])c1Nc1cccc(O)c1	-21.8%	?	-15.5%	-18.4	4.11µM*	5.17µM*
COc1ccc(C(=O)c2[nH]c(N)c(C(=O)NCCc3c[nH]c4ccccc34)c2-c2ccc(C(F)(F)F)cc2)cc1	0.4%	.	8.2%	0.0	20.6µM*	16.4µM*
O=C(Cn1nc(-c2ccccc2)c2ccccc2c1=O)Nc1ccc(O)cc1	28.3%	1.2%	3.8%	2.9	-2.9%	-4.1%
O=C(NNC(=S)Nc1ccc(C(=O)O)c(O)c1)c1ccncc1	11.0%	.	13.1%	11.6	-108.0%	-106.6%
CCCCn1c(SCC(=O)Nc2cc(C(F)(F)F)cc(C(F)(F)F)c2)nnc1C(CC)N(C)C (configuration not stated)	-25.1%	-28.0%	-22.7%	-9.2	20.6µM*	23.1µM*
COc1cccc(-c2csc(N3CCN(C(=S)Nc4cccc(Cl)c4)CC3)n2)c1	?	-9.1%	?	-80.9*	-24.6%	-15.4%
Cc1ccc(/C=C2\SC(=S)N(CCCC(=O)NNC(=O)c3ccccc3O)C2=O)cc1	-1.3%	?	-2.5%	0.0	18.4µM*	?
O=C(NCCc1ccccc1)C1CCC(=O)N(CCCN2CCCC2=O)C1 (configuration not stated)	-1.0%	-3.2%	4.5%	3.3	23.5%	-11.4%
O=C(O)CN1CCc2ccccc2C1	5.8%	8.4%	-0.4%	-15.6	-34.3%	-10.9%
O=C(Nc1cc(Cl)ccc1Cl)P(=O)(O)c1ccccc1	21.4%	.	5.3%	8.4	-5.0%	-22.0%
CC(C)c1ccc(C(=O)Nc2ccc(S(=O)(=O)NC3=NCCCCC3)cc2)cc1	-28.9%	.	?	-16.9	23.1µM*	16.4µM*
Cn1cc(S(=O)(=O)N2CCCC2)cc1C(=O)NCCc1ccccc1	19.6%	9.5%	-1.5%	10.8	?	?
